The text below walks through data of PubChem BioAssay AID2566 (National Center for Advancing Translational Sciences (NCATS), 2010).

Values joined by “and” are separate entries in the source; they are usually repeats but may differ in a detail not shown here. Equal entries are not always repeated. Inconclusive results are not listed. Active and inactive are the calls of the source.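 How the source made its calls: active means compound that pushes labeled neuropeptide S off its receptor in a binding test; inconclusive means all other tested compounds; inactive means none, nothing was called inactive.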

Chain of Neuropeptide S receptor (Homo sapiens) (Q6W5P4 whole entry, looked up): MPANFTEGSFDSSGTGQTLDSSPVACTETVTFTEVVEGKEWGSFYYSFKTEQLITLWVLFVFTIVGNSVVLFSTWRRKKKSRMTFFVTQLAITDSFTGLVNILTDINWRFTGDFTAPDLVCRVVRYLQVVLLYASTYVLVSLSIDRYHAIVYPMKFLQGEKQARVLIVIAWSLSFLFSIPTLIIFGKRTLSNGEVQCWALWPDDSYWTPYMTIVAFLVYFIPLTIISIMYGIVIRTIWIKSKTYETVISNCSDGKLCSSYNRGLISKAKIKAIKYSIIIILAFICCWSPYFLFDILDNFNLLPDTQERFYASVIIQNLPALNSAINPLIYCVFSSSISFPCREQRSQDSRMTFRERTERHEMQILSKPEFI

This test addresses Neuropeptide S receptor (Homo sapiens) (UniProt Q6W5P4). Kind of test: Confirmation Concentration-Response Assay for Antagonists of the Neuropeptide S Receptor: Radioligand Displacement, SAR for Probe. The note with it: CHO-hNPSR, [125I]Y10-NPS displacement, 1.5 h. The text has this:
NIH Chemical Genomics Center [NCGC] NIH Molecular Libraries Probe Production centers Network [MLPCN] MLPCN Grant: X01-DA026210-01 Assay Submitter (PI): Heilig, Markus Alexander NCGC Assay Overview: Neuropeptide S receptor (NPSR), previously known as GPR154, is a recently de-orphanized G protein coupled receptor. Its endogenous ligand is the 20 amino acids peptide Neuropeptide S (NPS). […] NPS and its receptor are found in various tissues. Specifically they are highly expressed in brain areas that have been implicated in modulation of arousal, stress and anxiety. Central administration of NPS in mice produces an unusual profile of activity by inducing wakefulness and arousal, while at the same time suppressing anxiety. Therefore, NPSR may represent a novel drug target for the treatment of sleep and anxiety disorders. As one method of confirming the specific activity of compounds active in the primary screen (AID 1461), we developed an assay to measure the displacement of radio-labeled native ligand, NPS, from its receptor in vitro.
The assay was carried out as described (Xu et al. (2004) Neuron, 43: 487-497) with minor modification. Y10-NPS labeled with 125I was bought from NEN Perkin Elmer (Boston, MA). CHO cells stably expressing human NPSR were seeded into 24-well plates and cultured until reaching 90-95% confluency. Cells were washed with 1ml PBS once and then incubated with radioligand with or without compounds or in DMEM medium containing 0.1% bovine serum albumin at 20C for 1.5 hr. Increasing concentrations of compounds or unlabeled human NPS were used to compete with 0.15 nM [125I] Y10-NPS. Nonspecific binding was determined in the presence of 1 uM unlabeled human NPS. Cells were washed twice with cold PBS and lysed with 1 N NaOH. Bound radioactivity was counted in a liquid scintillation counter.
(Loss of bound radioactivity is the signal in a displacement assay; it reports binding, not function.)
For the compound `COc1cccc(C2c3c(ncn(CCN4CCOCC4)c3=N)Oc3ccc4ccccc4c32)c1` (centres undefined), the Potency was 439 nM (active).

`O=C1OC(c2ccccc2)(c2ccccc2)N2CCN(C(=O)NCc3ccc(F)cc3)CC12` (centres undefined): the Potency is 5.93 nM (active).

With `N=c1c2c(ccn1-c1ccccc1)Oc1ccc3ccccc3c1C2c1ccccc1` (centres undefined), the Potency was 367 nM (active).

Take `N#CC1=C(NC=NCc2ccccc2)Oc2ccc3ccccc3c2C1c1ccccc1` (centres undefined): the Potency was 322 nM (active).

Regarding `CCOC(=O)C1CCCN(c2ncnc3c2oc2ccccc23)C1` (centres undefined), the Potency is 26400 nM (active).

Regarding `COc1cccc(C2c3c(ncn(-c4ccccc4)c3=N)Oc3ccc4ccccc4c32)c1` (centres undefined), the Potency is 266 nM (active).

Turning to `CCC(C)(CCN1CCOCC1)N(Cc1cc2ccccc2n(C)c1=O)C(=O)C1CCCCC1` (centres undefined), the Potency was 6.54 nM (active).

With `COc1ccc(C2c3c(ncn(CCN4CCOCC4)c3=N)Oc3ccc4ccccc4c32)cc1OC` (centres undefined), the Potency is 256 nM (active) and 190 nM (active).

Regarding `CCOC(=O)CC(=O)Nc1ncnc2c1C(c1ccccc1)c1c(ccc3ccccc13)O2` (centres undefined), the Potency was 616 nM (active).
